The text below walks through data of PubChem BioAssay (NCI).

Holding throughout (test): NCI-60 one-dose screen, 48 h (100 = growth as untreated, 0 = no growth, -100 = all killed)
Common to all, as to conditions: 10 µM unless noted

Assay [1] concerns NCI-H23 lung.
The subject of assay [2] is NCI-H226 lung.
Assay [3] has as its system NCI-H322M lung.
The test system of assay [4] is HOP-62 NSCLC.
In assay [5] the test system is NCI-H460 lung.
In assay [6] the test system is HOP-92 NSCLC.
Assay [7] concerns NCI-H522 lung.
Assay [8] has as its system A549/ATCC NSCLC.
For assay [9], the system named is 786-0 renal.
Assay [10] concerns COLO 205 colon.

SMILES strings stand for the structures. This is part of a sample that, as a whole, favours compounds with a hit. Of some 83,000 tested, about 20% had one in any assay.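 Each cell line was grown in a 96-well plate and treated with one concentration of compound for 48 hours. Values below 10 were considered active.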 Unmarked numbers belong to inactive results. Active and inactive are the calls of the source.

In the case of `COc1cc(C=Nc2cccc(Br)c2)ccc1N(CCCl)CCCl`, the growth in assay [1] was 72.7%; in assay [2], 75.2%; in assay [3], 132%; in assay [4], 89%; in assay [5], 21.9%; in assay [6] it was 74.8%. In addition, the growth in [7] is -81.5% (active); in [8], 64.9%; in [9] it was 94.4%; in assay [10], 78.5%.

As for `Fc1cccc(NCOOC2(OOCNc3cccc(F)c3)CCCCC2)c1`, the growth in assay [1] is 81.9%; in assay [2], 112%; in assay [3], 98.6%; in assay [4] it was 90.6%; in [5], 104%; in assay [6], 87.3%. Further, the growth in [7] is 74.9%; in assay [8], 89.6%; in [9], 85%; in assay [10], 118%.

On to `O=C(c1ccccc1O)c1[nH]c(Cl)c(Cl)c1-n1c(C(=O)c2ccccc2O)cc(Cl)c1Cl`, for which the growth in assay [1] was -10.6% (active); in [2], -1.5% (active); in assay [3], -0.432% (active); in assay [4], -9.18% (active); in assay [5], 0.792% (active); in assay [6], -37.6% (active). Further, the growth in assay [7] was -17.9% (active); in assay [8] it was 3.18% (active); in [9], -9.15% (active); in assay [10], -95.7% (active).

For `O=C(O)CNC(=O)C(Cl)(Cl)Cl`, the growth in assay [1] was 106%; in assay [2], 94.1%; in [3], 97.7%; in assay [4], 107%; in assay [5] it was 96.2%; in [6] it was 87.2%. Also, the growth in assay [7] is 85.1%; in [8], 98.2%; in assay [9], 98.8%; in [10], 106%.

Take `Fc1c[c-]c(-c2ccccn2)c(F)c1.[CH3-].[Pt+2].c1ccc([PH+](c2ccccc2)c2ccccn2)cc1`: the growth in assay [1] is 0.331% (active); in assay [2] it was -53.6% (active); in assay [3], 19.4%; in [4] it was 22.3%; in assay [5] it was 3.22% (active); in assay [6] it was -25.6% (active). Besides, the growth in assay [7] is -37.9% (active); in assay [8], 11.5%; in assay [9], -1.65% (active); in [10] it was -31.5% (active).

Take `COc1cc(/C=C\c2cc(OC)c(OC)c(OC)c2)cc(N/C=C\C(=O)c2cc(OC)c(OC)c(OC)c2)c1OC`: the growth is 29.6% in assay [1]; 47.2% in [2]; 36.8% in assay [3]; 13.3% in assay [4]; 17.3% in [5]; -9.27% (active) in assay [6]. In addition, the growth in [7] was 6.46% (active); in assay [8], 40%; in [9], 44%; in [10], 3.1% (active).

Regarding `CC[C@H](C)[C@H](NC(=O)N[C@@H](C)c1ccccc1)C(=O)N(C)[C@H](C[C@@H](OC(C)=O)c1nc(C(=O)N[C@@H](Cc2ccccc2)C[C@H](C)C(=O)OC)cs1)C(C)C`, the growth was 27% in assay [1]; 30.7% in assay [2]; 51.2% in assay [3]; 22.7% in assay [4]; 3.57% (active) in assay [5]; 73.1% in assay [6]. The growth in assay [7] was -39.1% (active); in assay [8], 31.3%; in assay [9], 10.9%; in assay [10] it was -46.8% (active).

With `Nc1nnnc2nc[nH]c12`, the growth in assay [1] was 31%; in [2], -54.1% (active); in assay [3], 28.1%; in [4], -11.4% (active); in assay [5], 20.6%; in assay [6] it was 1.91% (active). For the same compound, the growth in assay [7] was 14.6%; in [8], 34.4%; in assay [9], 0.102% (active); in [10] it was 6.07% (active).

For the compound `CCOC(=O)C(Cc1ccc(N(CCCl)CCCl)cc1)NC(=O)C(CC(C)C)NC(C)=O` (stereo not given), the growth in assay [1] is 17.1%; in assay [2], 50%; in assay [3], 97.1%; in [4], 41%; in assay [5], 1.65% (active); in assay [6] it was 24.6%. Moreover, the growth in [7] is -73.1% (active); in assay [8], 49.4%; in assay [9], 9.46% (active); in assay [10] it was -29.3% (active).

Take `[Cl][Hg][c]1cc[c]([Hg][Cl])o1`: the growth in [1] was 63.5%; in [2] it was 99.1%; in assay [3], 96.9%; in assay [4], 72.9%; in [5], 68.6%; in assay [6] it was -29.1% (active). For the same compound, the growth was 2.99% (active) in [7], 88.4% in assay [8], -74.8% (active) in assay [9] and 6.94% (active) in assay [10].

As for `Nc1c(F)cc(-c2nc3cc(F)ccc3[se]2)cc1Br`, the growth in [1] was 17.4%; in assay [2], -16.3% (active); in assay [3] it was 46.9%; in assay [4] it was 39.8%; in assay [5], 3.18% (active); in [6] it was 49.7%. Besides, the growth in [7] was 67.1%; in assay [8], 22.5%; in assay [9], 95.4%; in [10], 5.84% (active).

As to `N#Cc1c(Br)n(C2OC(CO)C(O)C2O)c2ncnc(N)c12` (stereo not given), the growth was 74.4% in assay [1]; 135% in assay [2]; 81% in assay [3]; 101% in assay [4]; 34% in assay [5]; 52.7% in [6]. Besides, the growth in assay [7] is 60.5%; in assay [8], 13.4%; in assay [9], 89.1%; in assay [10] it was 18.2%.

Take `CCN(CC)CCOC(=O)C(OC(C)C)(c1ccccc1)c1ccccc1`: the growth in assay [1] was 99.1%; in [2], 100%; in assay [3], 99.6%; in assay [4] it was 94.8%; in assay [5] it was 100%; in assay [6], 80.1%. The growth in assay [7] is 82.3%; in [8], 96.9%; in [9], 88.2%; in assay [10] it was 98%.

For the compound `COC(=O)[C@@]1(C)CC[C@]2(C)CC[C@]3(C)C4=CC(=O)c5c(cc(O)c(O)c5C)[C@]4(C)CC[C@@]3(C)[C@@H]2C1`, the growth in [1] is 46.9%; in [2] it was 51.1%; in assay [3] it was 70.6%; in assay [4], 71.7%; in [5], 31.8%; in assay [6], 49.2%. For the same compound, the growth in assay [7] is 38.5%; in assay [8] it was 38.6%; in assay [9], 78.6%; in [10], 71.5%.

Regarding `O=c1[nH]cc(N(CCCl)CCCl)c(=O)[nH]1`, the growth is 54.2% in assay [1]; 76.5% in assay [2]; 96.6% in [3]; 103% in [4]; 31.8% in assay [5]; 2.65% (active) in assay [6]. Also, the growth in assay [7] was 53.8%; in assay [8] it was 77.5%; in assay [9], 44.9%; in [10] it was 81%.

In the case of `Clc1ccc(N2COOC3(OOC2)C2CC4CC(C2)CC3C4)cc1`, the growth in assay [1] was 22%; in assay [2], 95.8%; in assay [3], 76.4%; in assay [4], 45.9%; in [5], 61.5%; in assay [6], -23.1% (active). Further, the growth in assay [7] was -53.2% (active); in assay [8] it was 47.4%; in assay [9], -4.34% (active); in assay [10], 101%.

Turning to `CC(=O)O[C@@H]1CC[C@]2(C)[C@H]3CC[C@]4(C)C(=O)CC[C@H]4[C@@H]3C[C@@H]3SC(N)=N[C@@]32C1`, the growth in assay [1] was 79.6%; in assay [2], 83.4%; in assay [3] it was 89.7%; in assay [4], 70.1%; in [5], 38.7%; in [6], 78.8%. Moreover, the growth is 8.26% (active) in assay [7], 47.4% in assay [8], 58.8% in assay [9] and 48.8% in [10].

On to `C=CC[n+]1ccc(-c2cc[n+](CC=C)cc2)cc1`, for which the growth in assay [1] was 78.8%; in assay [2], 99%; in assay [3] it was 95.7%; in assay [4], 83.7%; in assay [5], 91.9%; in [6] it was 111%. The growth in assay [7] was 19.7%; in assay [8], 71.9%; in assay [9] it was 109%; in [10], 9.91% (active).

Consider `O=C1C2CCC1C(N1CCCC1)CC2` (stereo not given), for which the growth in assay [1] was 105%; in assay [2], 95.9%; in [3] it was 92.5%; in assay [4] it was 101%; in assay [5], 103%; in assay [6], 85.5%. Further, the growth in assay [7] was 94.9%; in assay [8], 97.8%; in assay [9], 98.4%; in [10], 107%.

As to `COc1ccc(/C=C\c2cc(OC)c(OC)c(OC)c2)cc1OCC(=O)Nc1nc2ccc(OC(F)(F)F)cc2s1`, the growth was 35.6% in assay [1]; 74.2% in assay [2]; 73.6% in assay [3]; 53.7% in [4]; 12.4% in assay [5]; 55.9% in assay [6]. Further, the growth in assay [7] is 15.8%; in assay [8] it was 66.5%; in assay [9], 92.6%; in assay [10] it was 106%.

For the compound `COc1cc2c(=O)n(C3CCCCCCC3)c3c4cc[nH]c4ncc3c2cc1OC`, the growth is 57.5% in assay [1]; 17.8% in assay [2]; 34.8% in assay [3]; 6.39% (active) in assay [4]; 13.6% in [5]; 46.2% in [6]. For the same compound, the growth is 48.8% in assay [7], 25.4% in [8], 31.2% in assay [9] and 58.5% in assay [10].

As to `COc1ccc(/C=C\c2cc(OC)c(OC)c(OC)c2)c(NS(=O)(=O)c2ccc(C)cc2)c1O`, the growth in [1] was 23.2%; in [2], 33.9%; in assay [3], 43.6%; in assay [4], 80.7%; in [5] it was 6.42% (active); in [6], 44.4%. The growth in assay [7] was -17.3% (active); in assay [8], 26.6%; in assay [9], 18.8%; in assay [10], -15.5% (active).

For the compound `CC(C)OC(=O)[C@H](C)NP(=O)(Oc1ccccc1)C1CCCN(O)C1=O` (stereo not given in full), the growth in assay [1] is 89.6%; in assay [2] it was 70.9%; in assay [3], 84.6%; in [4] it was 111%; in [5], 105%; in assay [6], 104%. Also, the growth is 97.6% in assay [7], 105% in assay [8], 94.3% in assay [9] and 93.1% in assay [10].

For `CC1=C(CCCOC(=O)[C@H](N)CC(C)C)C2=C(C)C3(CC3)[C@@](C)(O)C(=O)C2=C1`, the growth in [1] is -27.6% (active); in assay [2] it was 0.712% (active); in [3], 18.5%; in assay [4], -13% (active); in assay [5], 2.82% (active); in assay [6], -13.6% (active). Also, the growth was 31.3% in [7], 0.0474% (active) in assay [8], 1.3% (active) in assay [9] and -46.1% (active) in [10].

For the compound `O=C(Nc1ccc([N+](=O)[O-])cc1)C(Cl)(Cl)Cl`, the growth in assay [1] is 96.5%; in [2], 97.8%; in [3], 90.1%; in assay [4] it was 96.9%; in [5], 104%; in assay [6], 88%. Moreover, the growth in assay [7] is 106%; in assay [8] it was 94%; in assay [9] it was 96.6%; in [10] it was 107%.
